Five compounds from PubChem BioAssay can be followed below.

SMILES strings stand for the structures. Activity calls are given as the source filed them. Unless noted, the rule behind the calls is not given here.

A short description of assay [1]: compounds binding Alexa647 anti-His antibody – biochemical, small-molecule microarray, 635 nm fluorescence, artefact control for SMM control protein annotation, primary screen (AID 1128).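 Note: score merges feature fluorescence with signal-to-noise for each printed compound spot.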 To be noted: higher = more signal.
Assay [2] relates to Human papillomavirus type 1a E7 protein (residues 1-88). Description: HPV1a E7 small-molecule binders, primary screen, biochemical, small-molecule microarray, residues 1-88, 635 nm (AID 1129). To be noted: small-molecule microarray binding, fluorescence 635 nm; higher = more signal.
Assay [3] has as its target Focal adhesion kinase 1 (Homo sapiens) (UniProt Q05397). Description: PTK2 protein binding on printed compound slides – biochemical, small-molecule microarray, 635/667 nm fluorescence, BSA, DTT, primary screen (AID 1130).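 Note: composite of spot emission at 667 nm and signal to noise over triplicate slides.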 The note with it: 635 nm fluorescence, higher = more signal.
Assay [4] deals with Fibrinogen (Alexa647-labelled). As to the kind of experiment: Alexa647-fibrinogen binding to printed small molecules – biochemical, small-molecule microarray, 635/667 nm fluorescence, artefact control for SMM control-protein annotation, profiling panel (AID 1131).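 Note: z-score merges 667 nm fluorescence with per-spot signal-to-noise over triplicate slides.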 To be noted: fibrinogen-A647 binding fluorescence, higher = more signal.
In assay [5] the target is Follistatin (Homo sapiens) (UniProt P19883). Description: FST protein binding to printed compounds – biochemical, small-molecule microarray, 635/667 nm fluorescence, primary screen (AID 1132). The note with it: 635 nm fluorescence, higher = more signal.
Assay [6] concerns the target Fibroblast growth factor 2 (Homo sapiens) (UniProt P09038). As to the kind of experiment: basic fibroblast growth factor binding to printed compounds – biochemical, small-molecule microarray, 635/667 nm fluorescence, primary screen (AID 1133). To be noted: FGF2, fluorescence 635/667, higher = more signal.
A short description of assay [7]: JC-1 mitochondrial potential readout, lung cancer cells – cell-based, A549, JC-1 fluorescence, basal, 24 h, 100 nL, profiling panel (AID 1138).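 Note: A549 lung adenocarcinoma cells under basal conditions with no added stimulus; test concentration not given here.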 The note with it: higher = more signal.
Another assay concerns Lefty1. As to the kind of experiment: Lefty1 protein binding to printed compounds – biochemical, small-molecule microarray, 635/667 nm fluorescence, primary screen (AID 1139). The note with it: fluorescence 635/667, higher = more signal.
Assay [8] deals with wheat germ agglutinin (Triticum aestivum), Alexa647-labelled. As to the kind of experiment: Alexa647-WGA lectin binding to printed small molecules – biochemical, small-molecule microarray, 635/667 nm fluorescence, artefact control for SMM control-protein annotation, profiling panel (AID 1140).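 Note: score merges 667 nm feature emission with signal to noise over triplicate slides.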 To be noted: WGA-A647 binding, 635 nm fluorescence, higher = more signal.
The target in assay [9] is Luciferin 4-monooxygenase (Photinus pyralis) (UniProt P08659). As to the kind of experiment: inhibition of purified Photinus pyralis luciferase – biochemical, luminescence, purified enzyme, 2006 set, primary screen (AID 1141).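 Note: cell-free assay with purified firefly luciferase at 100 ng per well in PBS; test concentration not given here.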 The note with it: purified firefly luciferase, SteadyGlo luminescence, 30 min; higher = more signal, called active from +8 up or from −8 down.
Assay [10] concerns Wnt5a (protein binding on small-molecule microarray). Description: small molecules binding Wnt5a protein – biophysical, small-molecule microarray, 635/667 nm fluorescence, primary screen (AID 1142).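 Note: fluorescence read at 667 nm with signal to noise per printed feature.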 The note with it: 635 nm fluorescence, higher = more signal.
Assay [11] can be described thus: ATP-based viability of Huh7 replicon cells – cell-based, CellTiter-Glo luminescence, basal, 48 h, cytotoxicity control for HCV replication inhibitor project, primary screen (AID 1143).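 Note: Huh7 hepatoma cells carrying a hepatitis C replication reporter with no stimulus; test concentration not given here.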 To be noted: higher = more signal, called active from +8 up or from −8 down.
The nature of assay [12]: Pseudomonas biofilm growth suppression – PAO1 strain, BacTiter-Glo luminescence, LB-PBS, primary screen (AID 1144). To be noted: P. aeruginosa PAO1 biofilm, 12 h, higher = more signal.
Assay [13] is described as follows: basal CRE-LacZ reporter activity in PC12 – cell-based, unstimulated, primary screen (AID 1145). To be noted: no forskolin, luminescence, 4.5 h, higher = more signal, called active from +8 up or from −8 down.
A short description of assay [14]: forskolin-driven CRE-LacZ activity in PC12 – cell-based, CRE-LacZ reporter, forskolin-stimulated, primary screen (AID 1146).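 Note: PC12 cells with 6xCRE LacZ reporter stimulated by forskolin 10 µM; beta-galactosidase reporter signal reflecting CREB driven transcription.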 To be noted: luminescence, 4.5 h, higher = more signal, called active from +8 up or from −8 down.
Assay [15] has as its target Streptavidin (Streptomyces avidinii) (UniProt P22629). Description: compounds binding control protein streptavidin – biophysical, small-molecule microarray, 635/667 nm fluorescence, artefact control for SMM compound annotation, primary screen (AID 1147).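 Note: signal reflects streptavidin binding to arrayed compounds as a control protein.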 To be noted: higher = more signal.
Assay [16] can be described thus: probe aInhba binding on compound microarray – biochemical, small-molecule microarray, 635/667 nm fluorescence, primary screen (AID 1148).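 Note: score merges 667nm spot fluorescence with signal-to-noise for antibody binding to printed compounds.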 To be noted: higher = more signal.
Assay [17] concerns the target Torsin-1A (Homo sapiens) (UniProt O14656). Description: TOR1A wild-type binding on microarray – cell lysate, small-molecule microarray, lysate, 635/667 nm, primary screen (AID 1149). The note with it: COS7 hTOR1A-WT lysate, 635 nm fluorescence, higher = more signal.
Assay [18] shares this target. Description: torsin A mutant lysate binding on microarrays – cell lysate, small-molecule microarray, COS7 lysate, 635/667 nm fluorescence, primary screen (AID 1150).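 Note: score pools 667 nm emission and signal to noise measuring lysate protein binding.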 To be noted: COS7 hTOR1A mutant lysate, 635 nm fluorescence, higher = more signal.
The test system of assay [19] is Sonic hedgehog protein (Shh). Description: Sonic hedgehog microarray binding compounds – biochemical, small-molecule microarray, 635/667 nm fluorescence, primary screen (AID 1151).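 Note: Shh protein binding to compounds spotted on small-molecule microarray slides; score combines spot fluorescence intensity with signal-to-noise across triplicate slides.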 The note with it: 635 nm fluorescence, higher = more signal.

Torsin-1A (Homo sapiens), sequence (O14656 whole entry, looked up): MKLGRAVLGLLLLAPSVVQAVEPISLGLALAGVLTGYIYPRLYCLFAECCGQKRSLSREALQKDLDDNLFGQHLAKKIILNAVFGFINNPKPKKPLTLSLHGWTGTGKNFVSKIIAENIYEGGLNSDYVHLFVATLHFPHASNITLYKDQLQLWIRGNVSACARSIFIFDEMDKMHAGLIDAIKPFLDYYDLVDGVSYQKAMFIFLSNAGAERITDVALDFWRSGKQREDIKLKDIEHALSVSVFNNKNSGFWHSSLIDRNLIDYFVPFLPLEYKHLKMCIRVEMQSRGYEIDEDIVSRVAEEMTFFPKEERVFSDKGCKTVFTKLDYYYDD
Focal adhesion kinase 1 (Homo sapiens), sequence (Q05397 whole entry, looked up): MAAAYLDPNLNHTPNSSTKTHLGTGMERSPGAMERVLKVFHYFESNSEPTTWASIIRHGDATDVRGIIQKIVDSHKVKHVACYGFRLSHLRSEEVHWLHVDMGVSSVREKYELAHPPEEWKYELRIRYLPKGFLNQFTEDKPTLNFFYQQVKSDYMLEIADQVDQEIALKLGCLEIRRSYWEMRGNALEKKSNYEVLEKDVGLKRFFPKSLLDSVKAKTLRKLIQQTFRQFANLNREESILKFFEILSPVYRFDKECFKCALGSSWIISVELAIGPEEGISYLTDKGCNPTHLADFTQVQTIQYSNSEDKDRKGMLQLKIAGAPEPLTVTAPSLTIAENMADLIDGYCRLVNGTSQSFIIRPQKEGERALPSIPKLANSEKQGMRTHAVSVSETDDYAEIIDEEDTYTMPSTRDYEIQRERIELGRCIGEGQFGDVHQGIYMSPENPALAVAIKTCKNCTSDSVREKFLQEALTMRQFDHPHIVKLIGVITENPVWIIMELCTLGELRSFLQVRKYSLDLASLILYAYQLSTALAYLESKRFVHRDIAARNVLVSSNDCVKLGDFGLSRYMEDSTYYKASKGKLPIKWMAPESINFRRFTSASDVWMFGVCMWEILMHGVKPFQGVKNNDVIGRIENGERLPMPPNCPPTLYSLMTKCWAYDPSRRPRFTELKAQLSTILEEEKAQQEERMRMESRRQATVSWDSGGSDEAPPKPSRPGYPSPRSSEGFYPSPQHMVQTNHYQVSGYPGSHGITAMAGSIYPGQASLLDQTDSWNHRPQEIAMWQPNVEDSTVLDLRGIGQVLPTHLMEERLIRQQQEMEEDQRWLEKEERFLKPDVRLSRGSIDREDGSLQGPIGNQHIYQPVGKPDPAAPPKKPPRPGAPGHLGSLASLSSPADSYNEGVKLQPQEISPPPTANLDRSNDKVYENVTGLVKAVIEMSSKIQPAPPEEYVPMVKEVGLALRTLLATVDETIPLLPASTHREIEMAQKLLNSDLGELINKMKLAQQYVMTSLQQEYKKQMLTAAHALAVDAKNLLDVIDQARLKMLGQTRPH
Luciferin 4-monooxygenase (Photinus pyralis), sequence (P08659 whole entry, looked up): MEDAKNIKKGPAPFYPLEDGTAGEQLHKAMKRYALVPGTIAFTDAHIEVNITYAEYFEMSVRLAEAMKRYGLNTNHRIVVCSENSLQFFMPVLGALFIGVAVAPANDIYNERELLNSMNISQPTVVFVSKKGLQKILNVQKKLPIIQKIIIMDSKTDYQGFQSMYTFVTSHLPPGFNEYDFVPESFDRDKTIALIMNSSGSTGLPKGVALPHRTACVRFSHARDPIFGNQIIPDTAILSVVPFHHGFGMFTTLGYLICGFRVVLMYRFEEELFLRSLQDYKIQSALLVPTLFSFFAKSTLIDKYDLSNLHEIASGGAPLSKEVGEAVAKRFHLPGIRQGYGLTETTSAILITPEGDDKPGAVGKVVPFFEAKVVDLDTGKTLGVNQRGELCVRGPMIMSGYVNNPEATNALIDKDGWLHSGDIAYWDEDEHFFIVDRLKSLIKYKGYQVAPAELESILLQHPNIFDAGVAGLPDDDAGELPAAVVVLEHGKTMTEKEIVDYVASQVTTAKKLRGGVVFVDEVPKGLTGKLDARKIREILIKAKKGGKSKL
Follistatin (Homo sapiens), sequence (P19883 whole entry, looked up): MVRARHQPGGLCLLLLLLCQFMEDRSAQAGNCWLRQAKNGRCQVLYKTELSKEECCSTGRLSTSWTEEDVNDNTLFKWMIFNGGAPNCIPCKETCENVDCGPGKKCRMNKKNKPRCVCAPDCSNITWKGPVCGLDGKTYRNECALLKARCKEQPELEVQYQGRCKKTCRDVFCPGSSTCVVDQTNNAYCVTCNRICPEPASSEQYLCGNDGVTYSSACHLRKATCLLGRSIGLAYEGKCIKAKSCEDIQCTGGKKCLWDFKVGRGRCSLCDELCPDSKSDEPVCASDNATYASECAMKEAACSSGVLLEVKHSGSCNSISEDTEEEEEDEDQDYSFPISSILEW
Fibroblast growth factor 2 (Homo sapiens), sequence (P09038 whole entry, looked up): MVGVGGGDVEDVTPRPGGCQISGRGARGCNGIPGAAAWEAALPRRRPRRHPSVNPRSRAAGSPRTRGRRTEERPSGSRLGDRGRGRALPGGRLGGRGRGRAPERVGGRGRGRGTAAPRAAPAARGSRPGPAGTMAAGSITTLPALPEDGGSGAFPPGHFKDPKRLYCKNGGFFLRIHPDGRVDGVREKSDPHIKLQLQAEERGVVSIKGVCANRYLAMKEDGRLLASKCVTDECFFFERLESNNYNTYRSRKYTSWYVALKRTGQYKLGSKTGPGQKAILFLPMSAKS
Streptavidin (Streptomyces avidinii), sequence (P22629 whole entry, looked up): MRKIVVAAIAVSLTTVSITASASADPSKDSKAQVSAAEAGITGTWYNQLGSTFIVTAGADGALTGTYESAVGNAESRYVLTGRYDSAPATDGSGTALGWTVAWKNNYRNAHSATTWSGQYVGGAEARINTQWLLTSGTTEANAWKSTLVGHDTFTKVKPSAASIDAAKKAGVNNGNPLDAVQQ

Turning to `Cc1ccc(S[C@]2(C(=O)NCCN3CCOCC3)CC(=O)N(C(C)C)[C@@H]2c2ccc(CO)cc2I)cc1`, the composite z-score in assay [1] was -1.03; in [2], -0.636; in assay [3] it was 0.218; in assay [4] it was -1.09; in assay [5], -0.453; in assay [6], -0.706. The composite z-score is -0.816 in the assay on Lefty1; -0.581 in [8]; -0.141 in [10]; -0.676 in assay [15]; 0.0228 in [16]; -0.533 with Torsin-1A (Homo sapiens) [17]. The composite z-score in the assay with Torsin-1A (Homo sapiens) [18] was -0.26; in [19] it was -0.0348. Moreover, the z-score in assay [7] is 1.94; in assay [9] it was -1.3 (inactive); in assay [11], -2.88 (inactive); in assay [12] it was -0.121 (inactive); in [13], -0.116 (inactive); in assay [14] it was -0.395 (inactive).

Turning to `C[C@]1(C(=O)NC2CC2)c2ccccc2C(=O)N(Cc2cc(F)cc(C(F)(F)F)c2)[C@H]1c1ccc(CO)cc1`, the composite z-score in assay [1] is 1.26; in [2], -0.0534; in [3] it was -0.695; in assay [4], -0.331; in assay [5], 0.719; in [6], -0.785. The composite z-score was 0.0495 in the assay on Lefty1; -0.692 in [8]; -0.76 in assay [10]; -0.827 in assay [15]; -0.242 in [16]; -2.36 in the assay with Torsin-1A (Homo sapiens) [17]. The composite z-score in the assay with Torsin-1A (Homo sapiens) [18] worked out at 0.416; in [19], 1.62. Also, the z-score in assay [7] is -0.057; in assay [9] it was 0.851 (inactive); in [11] it was -2.15 (inactive); in [12], -1.05 (inactive); in assay [13] it was 0.764 (inactive); in assay [14] it was 0.864 (inactive).

For `COC(=O)[C@@]1(Cc2ccc(OC)cc2)[C@@H]2[C@@H](CC(=O)[C@H]2CC(=O)C(=O)N(C)C)CN1C(=O)c1ccccc1`, the composite z-score in [1] was found to be 2.06; in [2] it was 1.24; in assay [3], 0.462; in [4] it was 1; in assay [5], 0.594; in assay [6], 0.153. In addition, the composite z-score with Lefty1 was -0.477; in [8], 1.34; in assay [10], 2.06; in assay [15] it was 1.79; in [16] it was 1.83; with Torsin-1A (Homo sapiens) [17], -0.0909. For the same compound, the figures for the composite z-score (with Torsin-1A (Homo sapiens) [18]; in assay [19]) were 0.452 and 0.326, respectively. The z-score is 0.257 in [7]; -0.273 (inactive) in assay [9]; -3.89 (inactive) in assay [11]; 0.327 (inactive) in assay [12]; 0.39 (inactive) in assay [13]; 0.247 (inactive) in [14].

Take `COC(=O)[C@]1(Cc2ccccc2CN=[N+]=[N-])N=C(c2ccc(OCCCO)cc2)O[C@@H]1c1ccccc1N=[N+]=[N-]`: the composite z-score in assay [1] is 1.29; in assay [2] it was 0.833; in assay [3], 0.499; in [4] it was -0.0222; in [5] it was 1.15; in assay [6], 0.802. For the same compound, the composite z-score with Lefty1 was -0.251; in assay [8], 0.425; in [10] it was 0.786; in assay [15] it was -0.174; in assay [16] it was 0.0082; in the assay with Torsin-1A (Homo sapiens) [17] it was -0.0005. The figures for the composite z-score (in the assay with Torsin-1A (Homo sapiens) [18]; in assay [19]) were -0.147 and 0.336, respectively. The z-score was -0.453 in assay [7]; -3.31 (inactive) in assay [9]; -5.02 (inactive) in [11]; -0.332 (inactive) in assay [12]; 3.72 (inactive) in [13]; 0.335 (inactive) in assay [14].

In the case of `CN1C(=O)C2C=CC(C(O)c3ccc(I)cc3)N(N(c3ccccc3)c3ccccc3)C2C1=O` (stereo not given), the composite z-score in assay [1] is -0.456; in assay [2], -0.0563; in assay [3], -0.164; in assay [4], 0.25; in [5], 0.524; in assay [6] it was -0.394. In addition, the composite z-score with Lefty1 is -0.432; in assay [8], 0.536; in [10] it was -0.268; in assay [15], 0.609; in [16], -0.0581; with Torsin-1A (Homo sapiens) [17], -0.728. For the same compound, the values for the composite z-score (with Torsin-1A (Homo sapiens) [18]; in [19]) were -0.545 and -0.416, respectively. In addition, the z-score in [7] was 1.74; in assay [9] it was 0.899 (inactive); in [11] it was -0.619 (inactive); in assay [12], 0.257 (inactive); in assay [13], -0.136 (inactive); in assay [14], 0.58 (inactive).
